From PubChem BioAssay (Tox21)
Results filed as inconclusive are left out. A call without a number means that no potency is given here. Active and inactive are the calls of the source. Calls come from the whole dose curve; as a rule, active = well fitted cell-killing curve with a large enough effect in the repeat runs (not every such curve was filed as active); inconclusive = weak or mixed curves, or effect the other way; inactive = no such curve, though single readings can be large or run the other way.
Potency is the fitted concentration of half-maximal effect.

Test: qHTS assay to identify small molecule antagonists of the estrogen related receptor signaling pathway with the pleiotropic PPARgamma coactivator (PGC) from Tox21 10K library - cell viability counter screen (AID 1224840); note: nearly all actives have a fitted effect of over 40% in size
Conditions: PGC/ERR reporter cells viability, CellTiter-Fluor, 17.5 h; series mostly up to 92.4 µM
Text: National Center for Advancing Translational Sciences [NCATS]
NIH Chemical Genomics Center [NCGC]
U.S. Environmental Protection Agency [EPA]
National Institutes of Environmental Health Sciences [NIEHS]
National Toxicology Program [NTP]
U.S. Food and Drug Administration [FDA]
Estrogen related receptors (ERRs), the first orphan nuclear receptors discovered, play an important role in the control of cellular energy metabolism. ERRs are required for high-energy production in response to the environmental challenges. The pleiotropic PPARgamma coactivator (PGC) is a major partner of ERR and a key regulator in energy homeostasis. Together they have been implicated in the etiology of metabolic disorders such as Type 2 diabetes and metabolic syndrome. ERR-alpha was also identified as an adverse marker for breast cancer progression; ERR-alpha-positive tumors have a poor prognosis. To screen and to identify environmental compounds that perturb the ERR and PGC/ERR signaling pathways could provide valuable information for potential therapeutic or preventive measures in the treatment of metabolic disease. To differentiate true PGC/ERR antagonists or agonist from cytotoxic substances, the assay is multiplexed with cell viability assay.
Tox21 Assay Protocol Summary:
The PGC/ERR cells were dispensed at 2,000 cells/5 ul/well in 1536-well white plates using a Multidrop dispenser. After the assay plates were incubated at a 37 C/5% CO2 incubator for 6 hours, 23 nL of compounds dissolved in DMSO, positive and negative controls or DMSO only was transferred to the assay plate by a pin tool. The plates were incubated at 37 C for 17.5 hours. 1 ul/well of CellTiter-Fluor reagent was added into the assay plates using a Flying Reagent Dispenser. After 30-minute incubation at 37 C/5% CO2, the fluorescence intensity in the plates was measured using a ViewLux plate reader.
In the case of `CN(C)CCN1C(=O)c2ccccc2N(C)c2ccccc21`, the Potency is reported as “inactive”.
For `COc1cc(C(=O)NC2CCN(C)CC2)ccc1Nc1ncc2c(n1)N(C1CCCC1)CC(F)(F)C(=O)N2C`, the Potency was 35.3 µM (active).
In the case of `C1C[C@@H]2[C@H]3CC[C@H](C3)[C@@H]2C1`, the Potency is reported as “inactive”.
With `CCC(C)COC(C)=O` (stereo not given) the Potency was “inactive”.
In the case of `CCC(=O)OC`, the Potency is reported as “inactive”.
In the case of `Oc1cccc(O)c1O`, the Potency is reported as “inactive”.
For `CCC(C)COC(=O)CC(C)C` (stereo not given), the Potency was “inactive”.
For `C=C(C)C(=O)OCCCCCCCCCCCCC`, the Potency was “inactive”.
In the case of `CN1C(=O)OC(C)(C)C1=O`, the Potency is reported as “inactive”.
For `CC(=O)OCC[N+](C)(C)C`, the Potency was “inactive”.
With `O=C(Cn1ccnc1[N+](=O)[O-])NCCO` the Potency was “inactive”.
With `CCOC(=O)c1ccc(OCCN2C[C@H](O)[C@@H](O)[C@H](O)[C@H]2CO)cc1` the Potency was “inactive”.
With `CCCCCCCCOc1ccc(C(=O)O)cc1` the Potency was “inactive”.
In the case of `CC=C(Cl)Cl`, the Potency is reported as “inactive”.
With `Cc1[nH]cnc1CN1CCc2c(c3ccccc3n2C)C1=O` the Potency was “inactive”.
For `CCCCC(CC)COP(=O)(O)O` (stereo not given), the Potency was “inactive”.
With `C[C@H]1C[C@H](O)c2ccsc2S1(=O)=O` the Potency was “inactive”.
In the case of `CCCC(=O)C(=O)O`, the Potency is reported as “inactive”.
With `CCCCN(CCCC)C(C(N)=O)c1ccc(OC)cc1` (stereo not given) the Potency was “inactive”.
With `Cc1cccc(O)c1N` the Potency was “inactive”.
In the case of `CCC(C)(C)OC`, the Potency is reported as “inactive”.
In the case of `CCC1NC(=O)c2cc(S(N)(=O)=O)c(Cl)cc2N1` (stereo not given), the Potency is reported as “inactive”.
For `CC1(C)[C@H](C(=O)O)N2C(=O)C[C@H]2S1(=O)=O`, the Potency was “inactive”.
With `COc1ccc(OC(=O)N(CC(=O)O)Cc2ccc(OCCc3nc(-c4ccccc4)oc3C)cc2)cc1` the Potency was “inactive”.
With `C[C@@H]1CN(CCCn2c3ccccc3c3ccccc32)C[C@H](C)N1` the Potency was 26.6 µM (active).
In the case of `CC(=O)Nc1ccc(C)cc1C`, the Potency is reported as “inactive”.
For `CC(=O)N/N=C/c1ccc([N+](=O)[O-])o1`, the Potency was “inactive”.
With `CCOC(=O)C1=C(C)NC(C)=C(C(=O)OC)C1c1cccc(Cl)c1Cl` (stereo not given) the Potency was “inactive”.
With `COC(=O)[C@H]1[C@H]2C[C@@H]3c4[nH]c5cc(OC)ccc5c4CCN3C[C@H]2C[C@@H](OC(=O)/C=C/c2ccc(O)c(OC)c2)[C@@H]1OC` the Potency was “inactive”.
In the case of `COC(=O)CS`, the Potency is reported as “inactive”.
In the case of `C=CC(=O)[O-].C=CC(=O)[O-].[Zn+2]`, the Potency is reported as “inactive”.
In the case of `COC(=O)c1nc(Cl)c(Cl)nc1N`, the Potency is reported as 1.68 µM (active).
In the case of `Nc1ccc(N=Nc2ccccc2)c(N)c1`, the Potency is reported as 26.7 µM (active).
With `CN1C(=O)N(c2ccccc2Br)Cc2cnc(Nc3ccc4c(c3)OCC(CO)O4)nc21` (stereo not given) the Potency was 21.7 µM (active).
In the case of `COC(=O)C1=C(C)NC(C)=C(C(=O)O[C@@H]2CCCN(Cc3ccccc3)C2)[C@@H]1c1cccc([N+](=O)[O-])c1`, the Potency is reported as “inactive”.
In the case of `CCOC(=O)c1ccc(O)c(O)c1`, the Potency is reported as “inactive”.
With `OCCOCC#CCOCCO` the Potency was “inactive”.
With `O=[N+]([O-])c1cc(C2CCCCC2)c(O)c([N+](=O)[O-])c1` the Potency was 12.2 µM (active).
With `C=C(C)[C@@H]1CCC2=CCC[C@@H](C)[C@]2(C)C1` the Potency was “inactive”.
For `NC1[C@H]2CN(c3nc4c(cc3F)c(=O)c(C(=O)O)cn4-c3ccc(F)cc3F)C[C@@H]12` (stereo not given in full), the Potency was “inactive”.
